Laboratory results published in PMC5540273 (PLoS ONE, 2017).

Experiments:
Conditions in all cases: concentration: 1 μM, replicates: in singlicate; n = 1
[1] = tested on: T1, RSK4(Kin.Dom.1-N-terminal)
T1 construct: gene RPS6KA6

[2] = tested on: T2, RSK4(Kin.Dom.2-C-terminal)
T2 construct: gene RPS6KA6

[3] = tested on: S6K1
[4] = tested on: SBK1
[5] = tested on: SGK2
[6] = tested on: SGK3
[7] = tested on: SGK
[8] = tested on: SIK2
[9] = tested on: SIK
[10] = tested on: SLK
[11] = tested on: T3, SNARK
T3 construct: gene NUAK2

[12] = tested on: SNRK
[13] = tested on: SRC
[14] = tested on: SRMS
[15] = tested on: SRPK1
[16] = tested on: SRPK2
[17] = tested on: SRPK3
[18] = tested on: STK16
[19] = tested on: STK33
[20] = tested on: STK35
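Note: KINOMEscan kinase panel screen.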

SMILES | %Inh [1] [%] | %Inh [2] [%] | %Inh [3] [%] | %Inh [4] [%] | %Inh [5] [%] | %Inh [6] [%] | %Inh [7] [%] | %Inh [8] [%] | %Inh [9] [%] | %Inh [10] [%] | %Inh [11] [%] | %Inh [12] [%] | %Inh [13] [%] | %Inh [14] [%] | %Inh [15] [%] | %Inh [16] [%] | %Inh [17] [%] | %Inh [18] [%] | %Inh [19] [%] | %Inh [20] [%]
COC(=O)Nc1nc2cc(Oc3ccc(NC(=O)Nc4cccc(SC)c4)cc3)ccc2[nH]1.Cl [GW697999] | 0 | 0 | 9 | 0 | 0 | 8 | 11 | 0 | 0 | 33 | 7 | 0 | 61 | 0 | 38 | 17 | 0 | 3 | 0 | 0
CN1CCN(Cc2ccc(NC(=O)Nc3ccc(N(C)c4ccnc(Nc5ccc(CS(C)(=O)=O)cc5)n4)cc3)cc2)CC1.Cl [GW827654] | 6 | 57 | 17 | 0 | 58 | 21 | 53 | 15 | 22 | 97.3 | 59 | 10 | 3 | 0 | 92.3 | 31 | 82 | 80 | 0 | 18
CN(C)c1ncnc2nc[nH]c12 [SKF-31736] | 28 | 8 | 29 | 0 | 23 | 0 | 14 | 0 | 0 | 0 | 0 | 0 | 0 | 20 | 0 | 10 | 17 | 0 | 0 | 0
CC(C)(C)c1ccc(C(=O)Nc2cn3cc(-n4ccnc4)ccc3n2)cc1 | 29 | 0 | 8 | 0 | 11 | 60 | 2 | 10 | 9 | 6 | 79 | 16 | 0 | 0 | 0 | 0 | 0 | 19 | 0 | 0
CN(c1ccc(NC(=O)Nc2cccc(Cl)c2)cc1)c1ccnc(N)n1.Cl [GW830707] | 0 | 0 | 0 | 3 | 0 | 0 | 0 | 0 | 0 | 20 | 0 | 0 | 15 | 3 | 3 | 0 | 8 | 6 | 2 | 0
Cn1cc(-c2cnc(N)c3c(-c4ccc5c(c4)CCN5C(=O)Cc4ccccc4)csc23)cn1 [GSK2593074] | 0 | 18 | 16 | 0 | 6 | 0 | 21 | 9 | 42 | 69 | 12 | 0 | 81 | 55 | 3 | 0 | 0 | 24 | 0 | 4
COC(=O)Nc1nc2ccc(Oc3ccc(CC(=O)Nc4cc(C(F)(F)F)ccc4F)cc3)cc2[nH]1 [GW680903] | 0 | 9 | 9 | 10 | 4 | 0 | 0 | 0 | 0 | 2 | 0 | 0 | 0 | 0 | 31 | 0 | 0 | 0 | 0 | 0
Cc1ccc(NC(=O)c2ccnc(N3CCCCC3)c2)cc1-c1ccc(C(=O)NCC2CC2)cc1 [GW775610] | 0 | 39 | 19 | 0 | 5 | 0 | 0 | 0 | 0 | 5 | 0 | 0 | 0 | 0 | 0 | 0 | 14 | 0 | 0 | 0
Fc1cc(Cl)ccc1Nc1ccnc2cc(-c3ccc(CN4CCSCC4)o3)ccc12 [GW560106] | 0 | 87 | 0 | 0 | 0 | 0 | 0 | 81 | 97.2 | 65 | 0 | 0 | 99 | 21 | 42 | 23 | 0 | 0 | 20 | 20
